PMC7862700, “An all-to-all approach to the identification of sequence-specific readers for epigenetic DNA modifications on cytosine”

How the values were obtained:
Assay in all cases: DAPPL (digital affinity profiling via proximity ligation, sequencing); 10 mM Tris-HCl pH 7.5, 50 mM NaCl, 1 mM DTT, 4% glycerol, room temperature, 30 min; GST-TFs on glutathione beads, 16-mer random dsDNA library, 0.1% formaldehyde crosslink after washing; high values mean tight binding
Conditions in all cases: protein: recombinant; tags: N-terminal GST; dsDNA, one strand shown
[1] = biological target: T1, FLI1 (Homo sapiens, UniProt Q01543 1-452)
T1 sequence: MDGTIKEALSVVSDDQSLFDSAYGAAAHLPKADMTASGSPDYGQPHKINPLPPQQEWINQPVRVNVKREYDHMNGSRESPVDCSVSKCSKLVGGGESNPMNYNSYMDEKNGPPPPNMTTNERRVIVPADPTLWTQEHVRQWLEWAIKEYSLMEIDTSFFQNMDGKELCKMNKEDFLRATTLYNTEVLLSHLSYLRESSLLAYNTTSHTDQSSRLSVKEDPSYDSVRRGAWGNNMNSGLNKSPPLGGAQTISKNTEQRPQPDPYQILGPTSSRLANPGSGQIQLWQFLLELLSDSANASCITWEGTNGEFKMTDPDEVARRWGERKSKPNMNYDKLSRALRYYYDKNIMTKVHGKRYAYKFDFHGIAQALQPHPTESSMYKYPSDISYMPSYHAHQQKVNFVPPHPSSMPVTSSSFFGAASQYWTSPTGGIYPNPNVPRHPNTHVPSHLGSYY
Outline: (§1)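 Each value of binding signal is a hexamer's read frequency for a factor divided by the same hexamer's frequency in the tag-only sample. Barcoded, bead-captured GST fusions of human transcription factors made in yeast were pooled with that sample and incubated with 200 nmole of a random double-stranded 16-mer DNA library in Tris/NaCl/DTT/glycerol buffer at room temperature for 30 min. Washing, 0.1% formaldehyde crosslinking, proximity ligation, PCR and Illumina NextSeq500 sequencing followed.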

[2] = biological target: T2, ELK1 (Homo sapiens, UniProt P19419 1-428)
T2 sequence: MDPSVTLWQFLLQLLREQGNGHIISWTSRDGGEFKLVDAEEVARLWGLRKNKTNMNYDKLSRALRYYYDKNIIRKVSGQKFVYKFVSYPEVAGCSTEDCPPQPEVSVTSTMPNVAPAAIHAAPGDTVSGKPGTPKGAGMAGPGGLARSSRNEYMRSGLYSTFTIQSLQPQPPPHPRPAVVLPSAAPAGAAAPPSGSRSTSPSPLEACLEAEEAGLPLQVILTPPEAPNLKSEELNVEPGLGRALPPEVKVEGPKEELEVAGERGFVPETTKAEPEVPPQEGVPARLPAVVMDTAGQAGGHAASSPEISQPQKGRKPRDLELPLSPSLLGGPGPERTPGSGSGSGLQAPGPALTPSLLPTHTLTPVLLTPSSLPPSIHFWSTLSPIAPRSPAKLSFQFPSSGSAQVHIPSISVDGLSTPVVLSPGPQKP
Outline: as §1

[3] = biological target: T3, GABPA (Homo sapiens, UniProt Q06546 1-454)
T3 sequence: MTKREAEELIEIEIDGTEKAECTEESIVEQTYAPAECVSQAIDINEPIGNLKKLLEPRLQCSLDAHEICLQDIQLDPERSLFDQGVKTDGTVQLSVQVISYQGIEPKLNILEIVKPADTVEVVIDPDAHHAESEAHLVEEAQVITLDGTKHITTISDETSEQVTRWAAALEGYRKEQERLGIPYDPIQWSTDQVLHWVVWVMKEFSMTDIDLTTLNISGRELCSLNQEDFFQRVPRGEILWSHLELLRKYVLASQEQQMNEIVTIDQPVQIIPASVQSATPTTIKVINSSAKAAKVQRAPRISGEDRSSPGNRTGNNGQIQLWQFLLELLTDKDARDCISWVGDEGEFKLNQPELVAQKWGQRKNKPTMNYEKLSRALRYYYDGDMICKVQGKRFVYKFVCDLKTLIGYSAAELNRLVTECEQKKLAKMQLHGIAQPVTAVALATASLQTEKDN
Outline: as §1

[4] = biological target: T4, ERG (Homo sapiens, UniProt P11308 1-479)
T4 sequence: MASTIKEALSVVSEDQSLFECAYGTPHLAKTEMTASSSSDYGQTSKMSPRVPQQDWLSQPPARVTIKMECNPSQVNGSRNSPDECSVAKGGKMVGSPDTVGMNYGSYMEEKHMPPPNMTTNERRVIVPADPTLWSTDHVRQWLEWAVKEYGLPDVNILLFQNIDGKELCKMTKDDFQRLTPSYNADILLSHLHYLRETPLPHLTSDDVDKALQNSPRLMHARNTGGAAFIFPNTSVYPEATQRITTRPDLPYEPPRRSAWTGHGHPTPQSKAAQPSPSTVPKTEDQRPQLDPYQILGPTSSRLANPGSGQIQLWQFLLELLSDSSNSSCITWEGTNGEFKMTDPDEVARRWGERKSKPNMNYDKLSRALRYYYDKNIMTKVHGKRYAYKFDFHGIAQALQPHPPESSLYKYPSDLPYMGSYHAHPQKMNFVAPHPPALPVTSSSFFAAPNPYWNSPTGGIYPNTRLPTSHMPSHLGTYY
Outline: as §1

[5] = biological target: ELF1 (Homo sapiens, UniProt P32519 1-619)
Outline: as §1

[6] = biological target: T5, EHF (Homo sapiens, UniProt Q9NZC4 1-300)
T5 sequence: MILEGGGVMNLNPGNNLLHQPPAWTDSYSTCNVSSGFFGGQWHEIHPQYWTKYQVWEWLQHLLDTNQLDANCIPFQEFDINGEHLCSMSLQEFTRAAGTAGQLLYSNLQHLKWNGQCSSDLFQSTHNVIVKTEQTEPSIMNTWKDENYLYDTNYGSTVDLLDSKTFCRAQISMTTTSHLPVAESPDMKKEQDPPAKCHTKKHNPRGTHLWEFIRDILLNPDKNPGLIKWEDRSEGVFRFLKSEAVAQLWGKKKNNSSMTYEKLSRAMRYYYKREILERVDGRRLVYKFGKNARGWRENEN
Outline: as §1

[7] = biological target: SPI1 (Homo sapiens, UniProt P17947 1-270)
Outline: as §1

[8] = biological target: SPIB (Homo sapiens, UniProt Q01892 1-262)
Outline: as §1

[9] = biological target: T6, ELK3 (Homo sapiens, UniProt P41970 1-407)
T6 sequence: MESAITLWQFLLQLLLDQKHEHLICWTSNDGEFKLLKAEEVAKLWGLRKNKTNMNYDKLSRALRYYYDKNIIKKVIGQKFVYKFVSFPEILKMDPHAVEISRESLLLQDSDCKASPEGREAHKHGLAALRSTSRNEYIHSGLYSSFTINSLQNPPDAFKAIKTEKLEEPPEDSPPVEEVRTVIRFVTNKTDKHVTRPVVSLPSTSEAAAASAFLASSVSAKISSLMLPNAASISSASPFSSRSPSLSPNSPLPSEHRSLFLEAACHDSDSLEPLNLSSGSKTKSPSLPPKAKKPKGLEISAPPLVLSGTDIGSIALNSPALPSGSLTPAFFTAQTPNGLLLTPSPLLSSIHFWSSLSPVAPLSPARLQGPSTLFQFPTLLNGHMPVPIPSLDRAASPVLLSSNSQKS
Outline: as §1

ELF1, sequence (P32519 whole entry): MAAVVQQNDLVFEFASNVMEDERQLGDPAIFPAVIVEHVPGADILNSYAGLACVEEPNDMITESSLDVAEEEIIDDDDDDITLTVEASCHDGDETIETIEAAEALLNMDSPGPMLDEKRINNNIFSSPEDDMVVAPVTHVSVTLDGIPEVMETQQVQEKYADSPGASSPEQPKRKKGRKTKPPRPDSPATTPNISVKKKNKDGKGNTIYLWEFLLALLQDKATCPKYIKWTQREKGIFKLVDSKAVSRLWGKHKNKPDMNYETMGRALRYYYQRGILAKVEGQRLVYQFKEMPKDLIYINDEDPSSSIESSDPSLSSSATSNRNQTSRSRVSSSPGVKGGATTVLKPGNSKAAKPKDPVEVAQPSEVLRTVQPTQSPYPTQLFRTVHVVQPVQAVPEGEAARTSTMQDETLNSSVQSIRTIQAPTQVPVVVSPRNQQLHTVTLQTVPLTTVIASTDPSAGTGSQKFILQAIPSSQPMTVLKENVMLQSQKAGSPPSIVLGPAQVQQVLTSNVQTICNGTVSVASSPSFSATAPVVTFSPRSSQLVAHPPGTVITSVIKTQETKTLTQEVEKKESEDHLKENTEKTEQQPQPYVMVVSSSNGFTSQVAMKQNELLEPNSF
SPIB, sequence (Q01892 whole entry): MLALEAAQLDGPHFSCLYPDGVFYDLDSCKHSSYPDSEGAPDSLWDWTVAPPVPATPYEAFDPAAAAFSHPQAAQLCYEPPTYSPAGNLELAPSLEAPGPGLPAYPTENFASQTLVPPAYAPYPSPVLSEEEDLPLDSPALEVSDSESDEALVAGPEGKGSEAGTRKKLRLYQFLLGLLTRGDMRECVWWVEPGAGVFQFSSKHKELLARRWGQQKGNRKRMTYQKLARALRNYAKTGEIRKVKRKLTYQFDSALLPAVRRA

## GATAAT
[1]
  binding signal: 1.04 fold enrichment (6-mer frequency, TF over GST control)
[2]
  binding signal: 1.05 fold enrichment (6-mer frequency, TF over GST control)
[3]
  binding signal: 1.13 fold enrichment (6-mer frequency, TF over GST control)
[4]
  binding signal: 1.03 fold enrichment (6-mer frequency, TF over GST control)
[5]
  binding signal: 1.02 fold enrichment (6-mer frequency, TF over GST control)
[6]
  binding signal: 1.09 fold enrichment (6-mer frequency, TF over GST control)
[7]
  binding signal: 1.09 fold enrichment (6-mer frequency, TF over GST control)
[8]
  binding signal: 1.12 fold enrichment (6-mer frequency, TF over GST control)
[9]
  binding signal: 1.12 fold enrichment (6-mer frequency, TF over GST control)

## TAACTC
[1]
  binding signal: 1.3 fold enrichment (6-mer frequency, TF over GST control)
[2]
  binding signal: 1.22 fold enrichment (6-mer frequency, TF over GST control)
[3]
  binding signal: 1.23 fold enrichment (6-mer frequency, TF over GST control)
[4]
  binding signal: 1.11 fold enrichment (6-mer frequency, TF over GST control)
[5]
  binding signal: 1.29 fold enrichment (6-mer frequency, TF over GST control)
[6]
  binding signal: 1.16 fold enrichment (6-mer frequency, TF over GST control)
[7]
  binding signal: 1.18 fold enrichment (6-mer frequency, TF over GST control)
[8]
  binding signal: 1.21 fold enrichment (6-mer frequency, TF over GST control)
[9]
  binding signal: 1.18 fold enrichment (6-mer frequency, TF over GST control)

## TTGGCC
[1]
  binding signal: 1.22 fold enrichment (6-mer frequency, TF over GST control)
[2]
  binding signal: 1.24 fold enrichment (6-mer frequency, TF over GST control)
[3]
  binding signal: 1.23 fold enrichment (6-mer frequency, TF over GST control)
[4]
  binding signal: 1 fold enrichment (6-mer frequency, TF over GST control)
[5]
  binding signal: 1.1 fold enrichment (6-mer frequency, TF over GST control)
[6]
  binding signal: 1.17 fold enrichment (6-mer frequency, TF over GST control)
[7]
  binding signal: 1.08 fold enrichment (6-mer frequency, TF over GST control)
[8]
  binding signal: 1.16 fold enrichment (6-mer frequency, TF over GST control)
[9]
  binding signal: 1.12 fold enrichment (6-mer frequency, TF over GST control)

## TTCATC
[1]
  binding signal: 1.36 fold enrichment (6-mer frequency, TF over GST control)
[2]
  binding signal: 1.28 fold enrichment (6-mer frequency, TF over GST control)
[3]
  binding signal: 1.29 fold enrichment (6-mer frequency, TF over GST control)
[4]
  binding signal: 1.22 fold enrichment (6-mer frequency, TF over GST control)
[5]
  binding signal: 1.27 fold enrichment (6-mer frequency, TF over GST control)
[6]
  binding signal: 1.14 fold enrichment (6-mer frequency, TF over GST control)
[7]
  binding signal: 1.27 fold enrichment (6-mer frequency, TF over GST control)
[8]
  binding signal: 1.28 fold enrichment (6-mer frequency, TF over GST control)
[9]
  binding signal: 1.32 fold enrichment (6-mer frequency, TF over GST control)
